# According to the supplement of paper PMC10105736:
# Values without a mark were called inactive.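 How the source made its calls: active = MAPPIT score above the 99th percentile of random reference set scores in the same batch; inactive = at or below it.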
# Tests used:
# Assay in all cases: MAPPIT interaction score (arbitrary units); higher = stronger binary interaction signal, active = hit call of the paper
# [1] = molecular target: Cnb; settings: MAPPIT configuration: N-N; pair source set: Lit-BM-16
# [2] = molecular target: Coprox; settings: MAPPIT configuration: N-N; pair source set: RRS
# [3] = molecular target: Cp190; settings: MAPPIT configuration: N-N; pair source set: Lit-BM-16
# [4] = molecular target: mod(mdg4); settings: pair source set: Lit-BM-16
# [5] = molecular target: Cpr47Eg; settings: MAPPIT configuration: N-N; pair source set: Lit-BM-16
# [6] = molecular target: RpS13; settings: pair source set: Lit-BM-16
# [7] = molecular target: Sas-6; settings: pair source set: Lit-BM-16
# [8] = molecular target: cnn; settings: pair source set: Lit-BM-16
# [9] = molecular target: Cpr56F; settings: MAPPIT configuration: N-N; pair source set: Finley_Y2H
# 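Further: HEK293T cells with Epo stimulation, STAT-responsive firefly luciferase reporter, fold induction versus unstimulated cells divided by the larger fold induction of two negative controls lacking either bait or prey.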
binder,measurement,setting,value
RpS13 (protein) MGRMHAPGKGISQSALPYRRTVPSWLKLNADDVKEQIKKLGKKGLTPSKIGIILRDSHGVAQVRFVNGNKILRIMKSVGLKPDIPEDLYHMIKKAVAIRKHLERNRKDKDGKFRLILVESRIHRLARYYKTKSVLPPNWKYESSTASALVA,MAPPIT interaction score,[1],0.219
Ilp6 (protein) MVLKVPTSKVLLVLATLFAVAAMISSWMPQVAASPLAPTEYEQRRMMCSTGLSDVIQKICVSGTVALGDVFPNSFGKRRKRDLQNVTDLCCKSGGCTYRELLQYCKG,MAPPIT interaction score,[2],-0.378
su(Hw) (protein) MSASKEGKEKKGKLLGVENISPPKDKRPATRMKLLNDVGAGEDSEASTTTTTSRTPSNKQEKRGSVAGSRIKILNEEILGTPKTEKRGATKSTAPAASTVKILNEKKTPSATVTAVETTKIKTSPSKRKKMEHYVLQAVKSENTKADTTVTVVTEEDDTIDFILADDEEVVPGRIENNNGQEIVVTEDDEDLGEDGDEDGEDSSGKGNSSQTKIKEIVEHVCGKCYKTFRRVQSLKKHLEFCRYDSGYHLRKADMLKNLEKIEKDAVVMEKKDICFCCSESYDTFHLGHINCPDCPKSFKTQTSYERHIFITHSEFSDFPCSICNANLRSEALLALHEEQHKSRGKPYACKICGKDFTRSYHLKRHQKYSSCSSNETDTMSCKVCDRVFYRLDNLRSHLKQHLGTQVVKKPEYMCHTCKNCFYSLSTLNIHIRTHTGEKPFDCDLCDKKFSALVALKKHRRYHTGEKPYSCTVCNQAFAVKEVLNRHMKRHTGERPHKCDECGKSFIQATQLRTHSKTHIRPFPCEQCDEKFKTEKQLERHVKTHSRTKRPVFSCAECKRNFRTPALLKEHMDEGKHSPKQQRSSMRSAVKIMERTDCAICDKNFDSSDTLRRHIRTVHECDPDDIFGVEPHPSKRAKKDIESEEVVPVALNTSAGSLISSQTDGNGVVVREFLVDEGDGAAQTITLENETYTILPLDGAIEGEQLTDEAGVKPEAKKEEAQVSPVVKKEQRKSLAASLAAAIADNLEESCSEDDFSGEILTEEDIKLKENVGKLIDMLVDPPILKKYGWPNAPEETVLCKVIENCGHDLTKGGENYAELDYGSRMREYCKLLFTVVIHNDSIKSLLNNFPIDDVIEYVLGDEDQDEGGLDKDNESHSGDEEAVSVTGETKTNEIREKPEKKEVSAKSEKKEIVGKAVDKDNSEEVVRENKKKPVGEQEKA,MAPPIT interaction score,[3],0.105
same,MAPPIT interaction score,[4]; MAPPIT configuration: N-C,2.52
same,MAPPIT interaction score,[4]; MAPPIT configuration: N-N,0.317
Cnb (protein) MGNETSLPMDMCSNFDADEIRRLGKRFRKLDLDNSGALSIDEFMSLPELQQNPLVQRVIDIFDADGNGEVDFKEFIQGVSQFSVRGDKLSKLRFAFRIYDMDNDGYISNGELFQVLKMMVGNNLKDTQLQQIVDKTICFADKDEDGKISFDEFCSVVGNTDIHKKMVVDV,MAPPIT interaction score,[5],0.368
same,MAPPIT interaction score,[6]; MAPPIT configuration: N-C,0.361
same,MAPPIT interaction score,[6]; MAPPIT configuration: N-N,-0.0673
same,MAPPIT interaction score,[7]; MAPPIT configuration: N-C,0.335
same,MAPPIT interaction score,[7]; MAPPIT configuration: N-N,-0.212
same,MAPPIT interaction score,[8]; MAPPIT configuration: N-C,-0.173
same,MAPPIT interaction score,[8]; MAPPIT configuration: N-N,0.273
Uro (protein) MFATPLRQPAAANHQTPKNSAGMDEHGKPYQYEITDHGYGKDAVKVLHVSRNGPVHAIQEFEVGTHLKLYSKKDYYQGNNSDIVATDSQKNTVYLLAKKHGIESPEKFALLLARHFINKYSHVEEAHVHVEAYPWQRVCQEETRTNVNGKCENGVQGNCDFSSIDNRSLHNHAFIFTPTALHYCDVVIRRTDPKQTVITGIKGLRVLKTTQSSFVNFVNDEFRSLPDQYDRIFSTVVDCSWEYSDTENLDFLRAWQTVKNIIIRNFAGDPQVGVSSPSVQHTLYLSERQVLDVLPQVSVISMTMPNKHYFNFDTKPFQKIAPGDNNEVFIPVDKPHGTIYAQLARKNINSHL,MAPPIT interaction score,[9],-0.112
